# Results from PubChem BioAssay (Tox21).
# A number with no mark means an inactive call. Records with an inconclusive call do not appear. Entries that show only a call come without a potency. Active and inactive are the calls of the source. Unless noted, calls come from the whole dose curve; as a rule, active = well fitted curve in the direction sought with a large enough effect in the repeat runs; inconclusive = weak or mixed curves; inactive = no such curve, though single readings can be large; an effect the other way counts as inactive or inconclusive.
# How the values were obtained:
# [1] = qHTS assay to identify small molecule antagonists of the sonic hedgehog signaling (Shh) pathway (AID 1259369; calls by dose curve; note: nearly all actives have a fitted effect of over 45% in size; note: potency is the fitted concentration of half-maximal effect)
# Summary of the method: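 3T3Gli1-Luc, conditioned-medium-stimulated, 24hr cpd, 37C/5% CO2; Gli1-driven firefly Luc luminescence after 30min RT with luciferase reagent. Cells plated 4hr before cpd.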
# [2] = biological target: Estrogen receptor beta (Homo sapiens) (UniProt Q92731); assay: qHTS assay to identify small molecule agonists of the estrogen receptor beta (ER-beta) signaling pathway (AID 1259377; active = well fitted activation curve with a large enough effect in the signal ratio in the repeat runs, not every such curve was filed as active; the % refers to the signal ratio)
# Chain of Estrogen receptor beta (Homo sapiens) (Q92731 whole entry, looked up): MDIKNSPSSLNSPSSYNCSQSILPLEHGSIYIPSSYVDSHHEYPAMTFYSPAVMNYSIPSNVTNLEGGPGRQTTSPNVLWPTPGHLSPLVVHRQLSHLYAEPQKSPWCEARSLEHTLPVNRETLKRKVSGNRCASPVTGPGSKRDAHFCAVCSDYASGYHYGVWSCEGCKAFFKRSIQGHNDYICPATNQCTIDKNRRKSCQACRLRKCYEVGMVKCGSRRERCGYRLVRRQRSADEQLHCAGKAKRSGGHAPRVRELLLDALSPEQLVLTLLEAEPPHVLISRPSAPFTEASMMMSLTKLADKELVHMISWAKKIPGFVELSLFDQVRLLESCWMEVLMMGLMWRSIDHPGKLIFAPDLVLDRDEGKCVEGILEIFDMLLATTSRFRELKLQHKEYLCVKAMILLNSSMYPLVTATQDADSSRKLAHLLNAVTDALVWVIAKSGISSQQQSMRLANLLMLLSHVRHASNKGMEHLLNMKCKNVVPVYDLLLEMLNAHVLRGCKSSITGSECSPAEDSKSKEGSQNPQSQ
# Summary of the method: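 Reporter cells (HEK293T, ER-beta-UAS-bla) receive compounds or DMSO after a 6 hr pre-incubation. They then incubate 16 hr at 37C/5% CO2, and fluorescence from LiveBLAzer B/G substrate is measured after 2 hours at room temperature.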
# [3] = biological target: Estrogen receptor beta (Homo sapiens) (UniProt Q92731); assay: qHTS assay to identify small molecule antagonists of the estrogen receptor beta (ER-beta) signaling pathway (AID 1259378; active = well fitted inhibition curve with a large enough effect in the signal ratio in the repeat runs, not every such curve was filed as active; the % refers to the signal ratio)
# Summary of the method: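 Antagonist mode: compounds added to beta-lactamase reporter HEK293T ER-beta-UAS cells stimulated with E2 (1nM final), 16 hr at 37C. LiveBLAzer B/G FRET substrate, 2 hours room temperature, fluorescence read-out.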
# [4] = qHTS assay to identify small molecule agonists of the androgen receptor (AR) signaling pathway in the presence of an antagonist - cell viability counter screen (AID 1259379); note: nearly all actives have a fitted effect of over 25% in size; note: potency is the fitted concentration of half-maximal effect
# Summary of the method: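 Cells: MDA-kb2 (MMTV-luc, AR and GR elements), 3,000/well, 5 hr settle. Added: nilutamide 3.0uM final, then compounds (15 conc.). Incubation: 16 hr, 37C, no CO2. Read-out: CellTiter-Fluor, 1 hr, fluorescence.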
# [5] = qHTS assay to identify small molecule agonists of the estrogen receptor beta (ER-beta) signaling pathway - cell viability counter screen (AID 1259380); note: nearly all actives have a fitted effect of over 30% in size
# Summary of the method: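 HEK293T ER-beta-UAS-bla; 2% CS-FBS; 6 hr pre-plate, 16 hr cpd at 37C/5% CO2; LiveBLAzer read first, then CellTiter-Glo 30 min RT, luminescence.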
# [6] = qHTS assay to identify small molecule antagonists of the estrogen receptor beta (ER-beta) signaling pathway - cell viability counter screen (AID 1259382);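 note: HEK293T cells carrying ER-beta-UAS-bla reporter stimulated with estradiol; series mostly up to about 92 µM; nearly all actives have a fitted effect of over 55% in size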
# Summary of the method: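 Cells: ER-beta-UAS-bla HEK293T, 2,000/well, 2% CS-FBS, 6 hr settle. Cpd + E2 (1nM final), 16 hr, 37C/5% CO2. Bla FRET substrate 2 hr RT, then CellTiter-Glo 30 min RT, luminescence.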
# [7] = biological target: Estrogen receptor (Homo sapiens) (UniProt P03372); assay: qHTS assay to identify small molecule agonists of the estrogen receptor alpha (ER-alpha) signaling pathway in the presence of an antagonist (AID 1259383; calls by dose curve; note: top concentration of the series differs between compounds; nearly all actives have a fitted effect of over 15% in size)
# Chain of Estrogen receptor (Homo sapiens) (P03372 whole entry, looked up): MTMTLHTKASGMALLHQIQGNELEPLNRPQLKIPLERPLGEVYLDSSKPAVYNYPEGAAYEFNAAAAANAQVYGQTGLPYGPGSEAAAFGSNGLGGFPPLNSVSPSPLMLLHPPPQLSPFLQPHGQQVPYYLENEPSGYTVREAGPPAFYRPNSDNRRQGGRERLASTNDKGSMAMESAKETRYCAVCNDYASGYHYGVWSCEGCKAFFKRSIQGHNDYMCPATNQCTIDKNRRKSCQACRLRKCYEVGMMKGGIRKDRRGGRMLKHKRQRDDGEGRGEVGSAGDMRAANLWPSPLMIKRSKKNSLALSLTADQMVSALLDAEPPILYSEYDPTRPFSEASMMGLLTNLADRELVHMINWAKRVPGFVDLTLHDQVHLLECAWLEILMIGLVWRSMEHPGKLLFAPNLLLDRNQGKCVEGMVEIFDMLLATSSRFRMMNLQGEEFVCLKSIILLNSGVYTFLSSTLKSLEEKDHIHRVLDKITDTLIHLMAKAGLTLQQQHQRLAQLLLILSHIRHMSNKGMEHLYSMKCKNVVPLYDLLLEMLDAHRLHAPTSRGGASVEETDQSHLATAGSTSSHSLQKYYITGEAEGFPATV
# Summary of the method: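 VM7Luc4E2, endog. ER-alpha + 4×ERE-luc; charcoal-stripped FBS, phenol red-free, 5 d; 24hr plating; +10.0nM ICI-182,780 (final); cpds 15 conc, 22hr, 37C/5% CO2; ONE-Glo luminescence.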
# [8] = qHTS assay to identify small molecule agonists or antagonists of the thyroid stimulating hormone receptor (TSHR) signaling pathway - wild type cell line counter screen (AID 1259384; calls by dose curve)
# Summary of the method: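 Counter screen in untransfected Hek293: compounds (15-point titration, triplicate) plus phosphodiesterase inhibitor Ro20-1724 added after 18 h plating; 30 min RT. Intracellular cAMP via competitive d2/cryptate immunoassay, 1 h incubation.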
# [9] = biological target: Thyrotropin receptor (Homo sapiens) (UniProt P16473); assay: qHTS assay to identify small molecule antagonists of the thyroid stimulating hormone receptor (TSHR) signaling pathway (AID 1259385; calls by dose curve; note: nearly all actives have a fitted effect of over 20% in size; note: potency is the fitted concentration of half-maximal effect)
# Chain of Thyrotropin receptor (Homo sapiens) (P16473 whole entry, looked up): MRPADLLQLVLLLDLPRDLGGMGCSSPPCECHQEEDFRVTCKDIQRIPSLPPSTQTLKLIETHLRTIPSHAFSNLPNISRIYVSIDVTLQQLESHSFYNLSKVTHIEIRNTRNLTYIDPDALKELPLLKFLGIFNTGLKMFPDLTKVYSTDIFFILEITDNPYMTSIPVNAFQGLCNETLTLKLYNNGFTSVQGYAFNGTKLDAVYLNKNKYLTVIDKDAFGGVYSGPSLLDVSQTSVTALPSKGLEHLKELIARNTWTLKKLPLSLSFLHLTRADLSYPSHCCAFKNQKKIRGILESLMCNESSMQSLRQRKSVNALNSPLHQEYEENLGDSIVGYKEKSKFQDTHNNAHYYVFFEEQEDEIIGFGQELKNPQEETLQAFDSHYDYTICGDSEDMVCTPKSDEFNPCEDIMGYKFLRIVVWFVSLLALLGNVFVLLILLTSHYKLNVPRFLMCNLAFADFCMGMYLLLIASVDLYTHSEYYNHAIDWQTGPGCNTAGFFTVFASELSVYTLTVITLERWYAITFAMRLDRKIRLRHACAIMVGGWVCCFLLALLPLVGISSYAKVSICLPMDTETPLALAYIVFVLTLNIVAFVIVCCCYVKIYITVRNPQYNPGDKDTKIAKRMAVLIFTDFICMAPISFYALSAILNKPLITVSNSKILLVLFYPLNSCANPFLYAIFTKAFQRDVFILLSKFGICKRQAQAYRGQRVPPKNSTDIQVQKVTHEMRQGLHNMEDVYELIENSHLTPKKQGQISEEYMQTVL
# Summary of the method: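 Antagonist mode: compound-treated TSHR-expressing HEK293 cells were stimulated with 1.5 ng/mL TSH (final) in presence of Ro20-1724 for 30 min at RT. HTRF cAMP detection after 1 h; each compound tested at 15 concentrations, triplicate.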
# [10] = qHTS assay to identify small molecule agonists of the estrogen receptor alpha (ER-alpha) signaling pathway in the presence of an antagonist - cell viability counter screen (AID 1259386);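 note: cells exposed to compounds for 22 h at 37 °C before the viability read; nearly all actives have a fitted effect of over 30% in size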; note: potency is the fitted concentration of half-maximal effect
# Summary of the method: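 VM7Luc4E2, stripped-serum pre-culture 5 d; 24hr plating; +ICI-182,780 10.0nM final; cpds 15 conc, 22hr, 37C/5% CO2; CellTiter-Fluor added at 21hr, fluorescence 1hr later.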
# [11] = biological target: Progesterone receptor (Homo sapiens) (UniProt P06401); assay: qHTS assay to identify small molecule agonists of the progesterone receptor (PR) signaling pathway (AID 1346784; calls by dose curve; note: nearly all actives have a fitted effect of over 30% in size)
# Chain of Progesterone receptor (Homo sapiens) (P06401 whole entry, looked up): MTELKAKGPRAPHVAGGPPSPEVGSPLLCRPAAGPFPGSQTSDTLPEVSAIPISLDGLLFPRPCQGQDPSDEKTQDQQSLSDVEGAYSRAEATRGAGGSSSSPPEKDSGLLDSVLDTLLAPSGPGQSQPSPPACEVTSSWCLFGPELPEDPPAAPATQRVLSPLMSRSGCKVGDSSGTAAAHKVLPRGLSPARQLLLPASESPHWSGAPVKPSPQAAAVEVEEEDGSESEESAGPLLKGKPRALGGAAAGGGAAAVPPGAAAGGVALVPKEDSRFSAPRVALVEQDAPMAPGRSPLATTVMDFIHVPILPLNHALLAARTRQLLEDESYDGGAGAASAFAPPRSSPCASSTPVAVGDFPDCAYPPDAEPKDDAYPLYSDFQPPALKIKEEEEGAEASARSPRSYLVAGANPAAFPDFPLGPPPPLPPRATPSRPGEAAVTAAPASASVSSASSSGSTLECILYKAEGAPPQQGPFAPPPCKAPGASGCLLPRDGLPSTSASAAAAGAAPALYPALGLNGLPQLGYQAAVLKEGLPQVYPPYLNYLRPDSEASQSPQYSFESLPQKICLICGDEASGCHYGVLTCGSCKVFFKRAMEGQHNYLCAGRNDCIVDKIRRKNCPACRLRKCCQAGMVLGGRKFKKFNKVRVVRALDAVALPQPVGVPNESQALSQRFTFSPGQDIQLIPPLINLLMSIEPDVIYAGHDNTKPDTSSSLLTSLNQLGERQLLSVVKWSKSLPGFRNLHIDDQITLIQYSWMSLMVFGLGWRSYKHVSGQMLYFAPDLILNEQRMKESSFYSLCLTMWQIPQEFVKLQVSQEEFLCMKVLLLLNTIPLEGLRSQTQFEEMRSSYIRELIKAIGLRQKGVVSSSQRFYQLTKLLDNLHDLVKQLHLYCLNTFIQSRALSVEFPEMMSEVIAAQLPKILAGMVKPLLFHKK
# Summary of the method: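 Reporter assay, GripTite PR-UAS-bla HEK 293T cells: 16 hr exposure to DMSO-dissolved compounds at 37C, 5% CO2, in steroid-depleted (2% charcoal-stripped FBS) medium; beta-lactamase measured by FRET fluorescence.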
# [12] = biological target: Progesterone receptor (Homo sapiens) (UniProt P06401); assay: qHTS assay to identify small molecule antagonists of the progesterone receptor (PR) signaling pathway (AID 1346795; active = well fitted inhibition curve with a large enough effect in the signal ratio in the repeat runs, not every such curve was filed as active; the % refers to the signal ratio)
# Summary of the method: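 Stimulus R5020 at 1 nM final; cells HEK293T PR-UAS-bla; medium with 2% charcoal-stripped FBS; compound exposure 16 hr at 37C, 5% CO2; detection by FRET beta-lactamase substrate, 2 hr, room temperature.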
# [13] = qHTS assay to identify small molecule antagonists of the progesterone receptor (PR) signaling pathway - cell viability counter screen (AID 1346798); note: series mostly up to about 92 µM; nearly all actives have a fitted effect of over 50% in size
# Summary of the method: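 In the same plates used for the beta-lactamase readout, cell viability of compound- and R5020-treated PR-UAS-bla HEK293T cells (16 hr, 37C) was assessed by CellTiter-Glo luminescence.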
# [14] = qHTS assay to identify small molecule agonists of the progesterone receptor (PR) signaling pathway - cell viability counter screen (AID 1346799; calls by dose curve; note: nearly all actives have a fitted effect of over 45% in size)
# Summary of the method: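 Multiplexed viability read: CellTiter-Glo luminescence, 30 min RT, following LiveBLAzer FRET measurement on PR-UAS-bla HEK293T cells exposed to compounds 16 hr.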
# [15] = qHTS assay to identify small molecule antagonists of the TGF-beta/Smad signaling pathway - cell viability counter screen (AID 1346824); note: nearly all actives have a fitted effect of over 50% in size
# Summary of the method: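 Cytotoxicity counter-screen run in the same wells as the beta-lactamase Smad reporter read: CellTiter-Glo luminescence after 30 min at room temperature. HEK 293T SBE-bla cells had 5 hr compound exposure at 37 C with TGF-beta1 (0.25 ng/mL stock).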
# [16] = qHTS assay to identify small molecule agonists of the TGF-beta/Smad signaling pathway (AID 1346859; active = well fitted activation curve with a large enough effect in the signal ratio in the repeat runs, not every such curve was filed as active; the % refers to the signal ratio; note: series mostly up to about 77 µM)
# Summary of the method: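 Screening used HEK 293T SBE-bla cells at 4,000/well. Test agents: 5 hr, 37 C. Detection: FRET substrate, 2 hr RT, then excitation 405 nm with emissions at 460 and 530 nm.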
# [17] = biological target: Thyrotropin-releasing hormone receptor (Homo sapiens) (UniProt P34981); assay: qHTS assay to identify small molecule agonists of the thyrotropin-releasing hormone receptor (TRHR) signaling pathway (AID 1346891; calls by dose curve; note: series mostly up to about 58 µM)
# Chain of Thyrotropin-releasing hormone receptor (Homo sapiens) (P34981 whole entry, looked up): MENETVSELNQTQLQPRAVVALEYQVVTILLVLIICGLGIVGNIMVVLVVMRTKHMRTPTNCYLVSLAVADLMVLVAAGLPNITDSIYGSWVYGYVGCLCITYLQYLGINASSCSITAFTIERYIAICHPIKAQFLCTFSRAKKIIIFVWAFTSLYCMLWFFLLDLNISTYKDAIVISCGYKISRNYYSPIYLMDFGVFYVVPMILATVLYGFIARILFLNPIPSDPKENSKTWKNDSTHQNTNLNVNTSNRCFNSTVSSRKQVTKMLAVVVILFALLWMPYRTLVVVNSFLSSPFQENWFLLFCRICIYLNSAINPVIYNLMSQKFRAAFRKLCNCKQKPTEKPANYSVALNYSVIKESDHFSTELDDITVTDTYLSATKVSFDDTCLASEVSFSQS
# Summary of the method: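 Readout was intracellular calcium fluorescence in TRHR-Hek293 cells. Cells were incubated 18 h, dye-loaded 2 h at 37 °C, and treated with compound in agonist mode.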
# [18] = qHTS assay to identify small molecule agonists of the TGF-beta/Smad signaling pathway - cell viability counter screen (AID 1346829); note: top concentration of the series differs between compounds; nearly all actives have a fitted effect of over 45% in size
# Summary of the method: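 Same-well cytotoxicity: CellTiter-Glo added after the 2 hr room-temperature beta-lactamase substrate step, luminescence measured 30 min later; cells had 5 hr of compound at 37 C.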
# [19] = biological target: Androgen receptor (Homo sapiens) (UniProt P10275); assay: qHTS assay to identify small molecule agonists of the androgen receptor (AR) signaling pathway in the presence of an antagonist (AID 1259381; calls by dose curve; note: nearly all actives have a fitted effect of over 15% in size)
# Chain of Androgen receptor (Homo sapiens) (P10275 whole entry, looked up): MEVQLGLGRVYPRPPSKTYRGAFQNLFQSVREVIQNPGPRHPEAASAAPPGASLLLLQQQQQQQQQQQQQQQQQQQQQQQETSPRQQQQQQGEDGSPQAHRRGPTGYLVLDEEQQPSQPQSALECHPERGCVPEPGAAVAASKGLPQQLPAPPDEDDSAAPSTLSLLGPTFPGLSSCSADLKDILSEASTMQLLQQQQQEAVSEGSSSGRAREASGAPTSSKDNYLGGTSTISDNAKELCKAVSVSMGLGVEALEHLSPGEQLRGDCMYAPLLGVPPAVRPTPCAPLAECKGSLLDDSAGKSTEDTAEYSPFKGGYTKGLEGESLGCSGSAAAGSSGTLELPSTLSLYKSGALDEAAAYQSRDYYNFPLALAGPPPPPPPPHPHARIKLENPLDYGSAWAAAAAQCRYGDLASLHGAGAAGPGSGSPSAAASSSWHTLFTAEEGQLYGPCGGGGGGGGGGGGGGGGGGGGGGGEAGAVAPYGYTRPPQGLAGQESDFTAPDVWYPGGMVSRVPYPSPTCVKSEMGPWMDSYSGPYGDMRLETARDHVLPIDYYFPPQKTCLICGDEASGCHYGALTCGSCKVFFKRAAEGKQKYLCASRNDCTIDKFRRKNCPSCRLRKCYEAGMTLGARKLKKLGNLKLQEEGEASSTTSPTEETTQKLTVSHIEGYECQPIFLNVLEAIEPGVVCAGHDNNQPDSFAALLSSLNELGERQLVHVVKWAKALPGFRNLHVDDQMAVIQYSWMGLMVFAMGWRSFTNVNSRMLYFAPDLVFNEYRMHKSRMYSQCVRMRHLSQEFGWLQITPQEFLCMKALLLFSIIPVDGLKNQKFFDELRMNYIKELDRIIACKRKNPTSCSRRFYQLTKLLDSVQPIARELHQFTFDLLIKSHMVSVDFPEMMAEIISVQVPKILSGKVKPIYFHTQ
# Summary of the method: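 MDA-kb2 cells, 3,000/well, rested 5hr at 37C/0% CO2 → nilutamide 3.0uM final or buffer → compounds, 15 conc. → 16hr at 37C → ONE-Glo, 30min RT → luminescence.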
# [20] = biological target: Thyrotropin-releasing hormone receptor (Homo sapiens) (UniProt P34981); assay: qHTS assay to identify small molecule antagonists of the thyrotropin-releasing hormone receptor (TRHR) signaling pathway (AID 1346877; active = well fitted inhibition curve with a large enough effect in the repeat runs, not every such curve was filed as active; note: series mostly up to about 51 µM)
# Summary of the method: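 Intracellular calcium fluorescence, read kinetically every second over 3 min, reports TRH-evoked signalling in HEK293 cells carrying TRHR. Test compounds were added 5 min ahead of a 1 nM TRH challenge.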
SMILES,Potency [1],Potency [2],Potency [3],Potency [4],Potency [5],Potency [6],Potency [7],Potency [8],Potency [9],Potency [10],Potency [11],Potency [12],Potency [13],Potency [14],Potency [15],Potency [16],Potency [17],outcome [18],Potency [19],outcome [20]
CCOC(=O)Cc1cccc2ccccc12,inactive,inactive,inactive,inactive,inactive,inactive,inactive,inactive,inactive,inactive,inactive,inactive,inactive,inactive,inactive,inactive,inactive,–,–,–
COS(=O)(=O)C(F)(F)F,14.3 µM (active),inactive,inactive,inactive,inactive,inactive,inactive,inactive,inactive,inactive,inactive,–,–,–,inactive,inactive,inactive,inactive,–,–
O=[N+]([O-])c1ccc(NCCO)c(OCCO)c1,inactive,inactive,inactive,54.5 µM (active),inactive,inactive,–,inactive,inactive,27.3 µM (active),inactive,inactive,inactive,inactive,inactive,inactive,inactive,inactive,inactive,inactive
CCN(CC)CCOC(=O)C(c1ccccc1)C1CCCCC1 (stereo not given),15 µM (active),inactive,inactive,inactive,inactive,inactive,inactive,inactive,26.6 µM (active),–,inactive,inactive,inactive,–,inactive,inactive,–,inactive,–,–
COc1ccnc(CS(=O)c2nc3ccc(OC(F)F)cc3[nH]2)c1OC (stereo not given),inactive,inactive,inactive,inactive,inactive,inactive,inactive,inactive,inactive,inactive,inactive,inactive,inactive,–,inactive,inactive,–,inactive,–,–
C[N+](C)(C)CCOC(=O)CCC(=O)OCC[N+](C)(C)C,inactive,inactive,inactive,inactive,inactive,inactive,inactive,inactive,inactive,inactive,inactive,inactive,inactive,inactive,inactive,inactive,inactive,inactive,–,inactive
CCO[C@H](Cc1ccc(OCCc2ccc(OS(C)(=O)=O)cc2)cc1)C(=O)O,inactive,inactive,inactive,inactive,inactive,inactive,inactive,–,–,inactive,inactive,inactive,–,inactive,inactive,inactive,–,–,inactive,–
